# This is part of a sample that, as a whole, favours compounds with a hit. Of some 83,000 tested, about 20% had one in any assay.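 96-well plates, one dose, 48 hours. Percent growth reported; active if below 10.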 Active and inactive are the calls of the source.
# System: KM12 colon
# Assay: NCI-60 one-dose screen, 48 h (100 = growth as untreated, 0 = no growth, -100 = all killed)
# Conditions: 10 µM unless noted
row,SMILES,growth
1,O=S(=O)(c1ccccc1)N1CCCN(c2nc(-c3ccccc3)nc3nc(-c4ccccc4)oc23)CC1,113% (inactive)
2,Cc1cc2oc(=O)cc(CP(=O)(O)O)c2cc1O,102% (inactive)
3,COC(=O)c1ccc2c(c1)c1c(C)c3ccncc3c(C)c1n2C,23.2% (inactive)
4,CCOC(=O)N1CCN(S(=O)(=O)c2oc(-c3ccc(Cl)cc3)nc2C#N)CC1,108% (inactive)
5,CC(CN)[C@@H]1CC[C@]2(CO)CC[C@]3(C)[C@H](CC[C@@H]4[C@@]5(C)CCC(N)C(C)(C)[C@@H]5CC[C@]43C)[C@@H]12 (stereo not given in full),-73.5% (active)
6,C=CC1(C)C(O[Si](C)(C)C(C)(C)C)CC2C3OC(=O)NC31c1cccc3c1[C@H](C(=O)N3C)C2(C)C (stereo not given in full),50.5% (inactive)
7,O=C1/C(=C/c2ccc(C(F)(F)F)cc2)COc2ccc(O)c(O)c21,-31.3% (active)
8,Cc1ccccc1CNc1c2ccccc2nc2ccccc12,16.9% (inactive)
9,CCCCC(=O)Nc1ncc(Cc2ccccc2Cl)s1,25.2% (inactive)
10,C=CCn1c(SCC(=O)Nc2ccc(C(=O)/C=C/c3cc(OC)c(OC)c(OC)c3)cc2)nnc1-c1cc(-c2ccc(OC)cc2)nc2ccccc12,94% (inactive)
11,N#Cc1c(NC(=O)c2cccs2)[n+]([O-])c2ccc(Cl)cc2[n+]1[O-],98.6% (inactive)
12,CCOC(=O)c1c2c(n3c1NCC3)-c1ccccc1C2=O,103% (inactive)
13,COc1ccc(NC(=O)c2cccc(C3CCc4c(cc(OC)c(OC)c4OC)O3)c2)cc1 (stereo not given),18.2% (inactive)
14,C[C@@H](CO)[C@@H]1CC[C@]2(C(=O)N3CCN(C)CC3)CC[C@]3(C)[C@H](CC[C@@H]4[C@@]5(C)CC[C@H](O)C(C)(C)[C@@H]5CC[C@]43C)[C@@H]12,86% (inactive)
15,COc1ccc(NC(=O)c2ccc(C(=O)Nc3ccc(OC)cc3OC)cc2)c(OC)c1,103% (inactive)
16,CCN(CC)CCCC(C)Nc1ccc2cc(OC)ccc2n1 (stereo not given),93.2% (inactive)
17,CCN(C(=O)N1CCN(c2cc3c(cc2F)c(=O)c(C(=O)O)cn3C2CC2)CC1)c1nc(-c2ccc(C)cc2)cs1,10.6% (inactive)
18,CCOC(=O)n1cc(-c2nonc2-c2cn(C)c3ccccc23)c2ccccc21,29.1% (inactive)
19,O=C1c2cccnc2C(=O)c2c1c(C(=O)OCCCN1CCCCC1)c1ccccn21,-33.2% (active)
20,Cc1ccc(Nc2nc(-c3ccc(F)cc3)c(C#N)c(=O)n2C)cc1,87.7% (inactive)
21,COc1cc(/C=C2\C(=O)N(c3c(Cl)cccc3Cl)c3ccccc32)cc(OC)c1OCCCCCCn1c2ccccc2c(=O)c2ccccc21,103% (inactive)
22,CSCCC(NC(=O)c1ccccc1)C(=O)N/N=C1\S/C(=C/c2ccc(Cl)cc2)C(=O)N1C (stereo not given),88.9% (inactive)
23,CC1(C)CCC(S(=O)(=O)c2ccc3c(c2)/C(=N\O)c2cc(S(=O)(=O)N4CCN(c5ccc(F)cc5O)CC4)ccc2-3)CC1,-90.3% (active)
24,Cc1cscc(C)c1=S,104% (inactive)
25,O=C(O)C1CN(c2cccc(Cl)c2)N(c2cccc(Cl)c2)C1=O (stereo not given),81.3% (inactive)
26,CCNC(=O)Oc1ccc(/C(=C(/C)Cc2ccc(OC)cc2)c2ccc(OCCN3CCCC3)cc2)cc1,71.5% (inactive)
27,CC[C@H](C)[C@H](NC(=O)[C@H](CCCNC(=N)N)NC(=O)[C@H](Cc1c[nH]c2ccccc12)NC(=O)[C@@H](NC(=O)[C@H](CCCCN)NC(=O)[C@H](CCCCN)NC(=O)[C@@H](NC(=O)[C@@H](NC(=O)[C@@H](NC(=O)[C@H](CCCCN)NC(=O)[C@H](Cc1ccccc1)NC(=O)[C@H](CCCCN)NC(=O)[C@H](CCCCN)NC(=O)[C@H](Cc1ccccc1)NC(=O)[C@@H](NC(=O)[C@@H](N)CCCCN)[C@@H](C)CC)[C@@H](C)O)[C@@H](C)CC)[C@@H](C)CC)C(C)C)C(=O)N[C@@H](Cc1ccccc1)C(=O)NCC(=O)N[C@@H](CCCNC(=N)N)C(=O)N[C@@H](Cc1ccccc1)C(N)=O,-25.6% (active)
28,CC1O[C@@H]2C[C@@](O)([C@H]1O)n1c3ccccc3c3c4c(c5c6ccccc6n2c5c31)C(=O)NC4=O (stereo not given in full),22.8% (inactive)
29,Cc1nc2sc(C(=O)Nc3cccc(Cl)c3)c(N)c2cc1C(O)c1ccccc1 (stereo not given),18.3% (inactive)
30,CC(C(=O)O)n1c(O)c(C=Nc2cccnc2)sc1=S (stereo not given),98.7% (inactive)
